Reference: the supplement of paper PMC11219838
Unmarked numbers belong to inactive results.

Legend:
Details in all cases: 60 µM; 5 days; temperature: 20 °C
Meloidogyne hapla J2 = test: proportion of mobile M. hapla J2 relative to DMSO control (fraction of DMSO control); higher = more viable, less nematicidal, active = 0.7 or less
Method in brief: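 Sealed 96-well plates, each well holding around 25 M. hapla J2 in distilled water with compound pinned to 60 µM final (0.6% v/v DMSO), were shaken at 200 rpm for 5 days at 20 °C. Then 2 µL of 1 M NaOH was added to each well. Microscope-scored mobility was normalised to the mean of DMSO-only wells from the same plate. Eight such wells were on each plate, and the two biological replicates were averaged.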

[1] = tested on: Caenorhabditis elegans dauer (daf-2(e1370)); test: proportion of mobile C. elegans dauer larvae relative to DMSO control (fraction of DMSO control); higher = more viable, less nematicidal, active = 0.63 or less; extreme values may be limits of the assay
Method in brief: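 Synchronized C. elegans daf-2(e1370) larvae were held at 25 °C for 48 h on MYOB plates with E. coli OP50 to form dauers, and about 20 dauers were added per 96-well well in liquid NGM. Compound was pinned to 60 µM final (0.6% v/v DMSO), and sealed plates were shaken at 200 rpm for 5 days at 20 °C. The proportion of mobile worms was scored under a dissection microscope relative to DMSO controls and averaged over two biological replicates.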

Ditylenchus dipsaci = test: proportion of mobile D. dipsaci (mixed stage) relative to DMSO control (fraction of DMSO control); higher = more viable, less nematicidal, active = 0.86 or less; extreme values may be limits of the assay
Method in brief: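 Mobility, expressed relative to DMSO controls, is the mean of two biological replicates. The test organisms were D. dipsaci grown on pea plants in Gamborg B-5 agar and extracted into water by filter funnel, with about 20 added per well of a 96-well plate in distilled water. Compound was pinned to 60 µM final (0.6% v/v DMSO), plates were sealed and shaken at 200 rpm for 5 days at 20 °C, and mobile worms were scored under a microscope once 2 µL 1 M NaOH had been added.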

Compound | proportion of mobile M. hapla J2 (Meloidogyne hapla J2) | proportion of mobile C. elegans dauer larvae [1] | proportion of mobile D. dipsaci (Ditylenchus dipsaci)
O=C(NCCc1ccccc1)c1ccccc1-c1nc(-c2ccccc2Cl)no1 | 0.669 (active) | 1 | 1
FC(F)(F)c1cccc(-c2noc(-c3cccnc3)n2)c1 | 0.813 | 1 | 0.914
C(=C\c1ccccc1)/CSc1nnc(-c2ccncc2)o1 | 0.979 | 1 | 1
Cc1cccc(C)c1NC(=O)CSc1nnc(-c2ccncc2)o1 | 0.908 | 1 | 1
CC(C)(Oc1ccc(Cl)cc1)c1nc(-c2ccncc2)no1 | 0.91 | 1 | 1
O=C(CSc1nnc(-c2ccc(Br)cc2)o1)NC1CCCC1 | 0.944 | 1 | 1
O=C(CSc1nnc(-c2ccc(Cl)cc2)o1)c1ccccc1 | 0.772 | 1 | 1
COc1ccc(-c2nnc(SCC(=O)Nc3ccc(Br)c(C)c3)o2)cc1 | 0.999 | 1 | 1
COc1ccccc1-c1nc(-c2ccc(Cl)cc2Cl)no1 | 1 | 1 | 1
COc1cccc(-c2noc(COc3ccc4ccccc4c3)n2)c1 | 1.04 | 1 | 1
Cc1ccc(C(=O)Nc2ccccc2-c2nc(-c3cccnc3)no2)cc1C | 0.962 | 1 | 1
COc1ccccc1OCc1nc(-c2cccc(C)c2)no1 | 0.871 | 1 | 1
Cc1ccc(-c2noc(-c3cccc(C)c3)n2)cc1 | 0.947 | 0.557 (active) | 1
